# Assay results taken from PubChem BioAssay (NCI).
# About 83,000 compounds went through this panel and 20% of them were active in at least one assay; those are over-represented in the sample as a whole.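 Each cell line was grown in a 96-well plate and treated with one concentration of compound for 48 hours. Values below 10 were considered active.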 Unmarked numbers belong to inactive results. The source made the active and inactive calls.
# Assays:
# Test in all cases: NCI-60 one-dose screen, 48 h (100 = growth as untreated, 0 = no growth, -100 = all killed)
# Details in all cases: 10 µM unless noted
# SK-MEL-2 melanoma = test system: SK-MEL-2 melanoma
# EKVX NSCLC = test system: EKVX NSCLC
# SN12C renal = test system: SN12C renal
# UO-31 renal = test system: UO-31 renal
# TK-10 renal = test system: TK-10 renal
# CAKI-1 renal = test system: CAKI-1 renal
# A498 renal = test system: A498 renal
# CCRF-CEM leukemia = test system: CCRF-CEM leukemia
# MOLT-4 leukemia = test system: MOLT-4 leukemia
# ACHN renal = test system: ACHN renal
SMILES,growth (SK-MEL-2 melanoma),growth (EKVX NSCLC),growth (SN12C renal),growth (UO-31 renal),growth (TK-10 renal),growth (CAKI-1 renal),growth (A498 renal),growth (CCRF-CEM leukemia),growth (MOLT-4 leukemia),growth (ACHN renal)
CC(C)(C)Nc1c(-c2c3ccccc3cc3ccccc23)nc2ccccn12,77.1%,70.1%,82.3%,49.8%,76%,50.1%,88.2%,61.7%,45.5%,–
CCCNCC(=O)Nc1ccc(C(=O)OC(C)(C)CC)cc1,95.6%,98.1%,105%,86.3%,93%,–,108%,104%,–,–
COC(=O)[C@]12CC[C@@H](C)[C@H](C)[C@@H]1C1=CC[C@@H]3[C@@]4(C)C(C=O)=C[C@@](C)(CO)C4=CC[C@@]3(C)[C@]1(C)CC2,52.4%,34.4%,37.6%,27.8%,54.4%,42.8%,–,18.7%,8.61% (active),–
CCCCCCCCCCCCCCCCCC1=NCCN1C(=O)OCCO,76.8%,83.4%,32.7%,29.5%,-65.4% (active),–,89.1%,-2.98% (active),8.42% (active),38.4%
Cc1cc(=O)c2cc3nc(-c4cccnc4)oc3c(Br)c2o1,131%,98.9%,110%,106%,153%,–,103%,94.1%,89.7%,110%
COc1cc(C2CC(c3ccc(Nc4nc(Nc5ccc(F)cc5)nc(Nc5ccc(Cl)cc5)n4)cc3)=NN2C(C)=O)cc(OC)c1OC (configuration not stated),66%,202%,80.8%,53.6%,60.7%,–,78.4%,27.6%,4.27% (active),77.5%
CC(C)c1ccc(NC(=O)Cc2ccc(Nc3ncnc4cc(-c5cnn(CCN(C)C)c5)ccc34)cc2)cc1,65.7% [30 µM],-49.6% [30 µM] (active),-95.9% [30 µM] (active),-72.9% [30 µM] (active),-57.3% [30 µM] (active),-40.7% [30 µM] (active),42.2% [30 µM],-28.2% [30 µM] (active),-50.9% [30 µM] (active),–
O=C1NC(=S)S/C1=C\N1N=C(c2ccc(Cl)cc2)CC1c1ccc(F)cc1 (configuration not stated),95.5%,76%,96.5%,60.1%,101%,85.4%,–,65.5%,45.1%,–
CCN(CCO)CC(=O)c1cc(Cl)cc(Cl)c1Cl,92.4%,105%,100%,93.5%,86.7%,–,102%,82.9%,–,–
O=S(=O)(Nc1ccsc1-c1nc(-c2ccccc2)no1)c1cc(Cl)cc(Cl)c1,105%,95.6%,91.3%,83.2%,102%,86.9%,91.1%,101%,104%,–
COc1cccc(CCC2CCCN(c3cc(C)nc(N)n3)C2)c1 (configuration not stated),29.1%,41.4%,34.1%,35.7%,37.5%,–,-2.99% (active),25.7%,27.5%,–
NC(=Nc1ccc(N)cc1)C(N)=Nc1ccc(N)cc1,-7.4% (active),107%,104%,92.9%,87.3%,–,91.3%,–,124%,93.4%
N#Cc1cnn2c(-c3ccc(Cl)cc3)nc(NC3CC3)nc12,99.8%,75.9%,98.9%,69.2%,94.2%,–,84.5%,95.7%,80.1%,96.8%
C=C(C)[C@@H]1CC[C@]2(CNCCO)CC[C@]3(C)[C@H](CC[C@@H]4[C@@]5(C)CCC(N)[C@@](C)(CO)[C@@H]5CC[C@]43C)[C@@H]12 (some centres not stated),-19% (active),40%,-11.4% (active),66.1%,-47.4% (active),71.2%,78.1%,-38.7% (active),–,–
C=C1C(=O)O[C@H]2[C@H]1CC/C(COC(=O)/C=C\C(=O)NCc1ccc(Cn3c(=O)sn(-c4ccc(Cl)cc4)c3=O)cc1)=C\CC[C@@]1(C)O[C@@H]21,-64.7% (active),-74.8% (active),-96.1% (active),-100% (active),-85.1% (active),-69.9% (active),-15.8% (active),-22.9% (active),-36.7% (active),–
O=C(/C=C/C12c3ccccc3C(c3ccccc31)C1C(=O)N(c3ccccc3)C(=O)C12)c1ccccc1 (configuration not stated),24.5%,8.88% (active),15%,-77.5% (active),20.8%,45.8%,–,9.95% (active),11%,–
CN(C)c1ccc(-c2cc(-c3ccc(Nc4nc(Nc5ccccc5)nc(Nc5ccc(Cl)cc5)n4)cc3)nc(N)n2)cc1,47.2%,33.3%,50%,39%,74.6%,39.5%,–,5.11% (active),-4.17% (active),–
O=S(=O)(Cc1ccccc1)c1nc2ccccc2s1,57.7%,99.3%,35.5%,49.9%,98%,–,111%,15.4%,14.1%,–
Cc1cc(NS(=O)(=O)c2ccccc2)c(OS(=O)(=O)c2ccccc2)cc1C,118%,104%,94%,73.6%,–,109%,89.2%,97.5%,–,104%
CN(C)CCOC(=O)Nc1ccc(Cl)cc1,79.4%,101%,107%,71.2%,95.1%,–,113%,80.5%,89.9%,–
COc1cc(-c2cccc([N+](=O)[O-])c2)c(-c2nc(-c3ccccc3)c(-c3ccccc3)n2C2CC2)cc1OC,57.6%,57.2%,75.1%,37.7%,66.2%,–,77.6%,48.1%,25.9%,–
COc1cc2c(cc1OC)-c1ccc3cc4c(cc3c1N(CCN(C)C)C2)OCO4,36%,25.4%,0.583% (active),24.2%,16.6%,–,-33.8% (active),-1.03% (active),0.14% (active),–
C=C(C=O)C1CCC2(C(=O)O)CCC3(C)C(CCC4C5(C)CCC(O)C(C)(C)C5CCC43C)C12 (configuration not stated),30.1%,41.9%,21.5%,-69.3% (active),–,-27.6% (active),55.2%,6.48% (active),10.4%,-65.4% (active)
CC(=O)Nc1ccc2c(c1)Cc1c(F)cccc1-2,128%,101%,101%,49.2%,–,87.2%,77.6%,85.6%,111%,93%
CN1C[C@@H](c2ccc(Cl)cc2)[C@]2(NC(=S)N(c3ccc(F)c(Cl)c3)C2=O)[C@@]12C(=O)NC1C=CC(Cl)=C[C@H]12 (some centres not stated),53.3%,50.7%,-63.2% (active),26.1%,82%,–,66.8%,6.69% (active),3.29% (active),–
CCCCCOC(=O)c1cccc(NC(=O)CN(CC)CC)c1,70.7%,100%,106%,89.2%,82.9%,–,113%,78.6%,87.5%,–
CCCCCCCCc1cc[n+](CC(=O)c2ccc(Br)cc2)cc1,0.325% (active),35.7%,8.54% (active),38.2%,–,41.4%,88.8%,0.476% (active),–,9.78% (active)
COc1ccc(C2CC(c3cnccn3)=NN2)cc1OC (configuration not stated),79%,108%,104%,88.7%,82.7%,–,112%,–,72%,–
COc1cc2c(=O)n(CCCn3ccnc3)c3c4cc5c(cc4ccc3c2cc1OC)OCO5,22%,21.3%,16.9%,-27.3% (active),35.3%,–,-75.6% (active),3.73% (active),3.68% (active),–
CN1C[C@@H](c2ccc(Cl)cc2)[C@]2(NC(=S)N(c3ccccc3)C2=O)[C@@]12C(=O)NC1C=CC(Br)=C[C@H]12 (some centres not stated),61.2%,71.1%,46.1%,40.4%,87.2%,–,80.2%,30.5%,21.4%,–
